Source: the antibiotic and cytotoxicity screens of Wong et al. (2023)
Screen size: about 39,000 compounds; about 3,300 (8.5%) were called active. The sample as a whole holds a higher share of actives than the screen did.

The compounds below were run on HepG2 (assay: cytotoxicity call (relative viability < 0.9)). Settings: 10 µM.

SMILES	cytotoxicity call
Clc1ccc(-c2onc3cc(-c4ccccc4)ccc23)cc1	active
Cc1cc(C(=O)Nc2cccc3c2O[C@H](CN(C)S(=O)(=O)c2ccc(Cl)cc2)[C@@H](C)CN([C@@H](C)CO)C3=O)n(C)n1	inactive
CCN(CC)C(=O)c1ccc[n+](CC(N)=O)c1	inactive
Cc1noc(C)c1NC(=O)N[C@H]1C=C[C@H](CC(=O)N2CCN(C)CC2)O[C@@H]1CO	inactive
C[C@@H]1CCCCO[C@@H](CN(C)S(=O)(=O)c2cccs2)[C@H](C)CN([C@H](C)CO)C(=O)c2cc(NS(=O)(=O)c3cn(C)cn3)ccc2O1	inactive
CCNc1nc(SCC(N)=O)nc(N2CCOCC2)n1	inactive
C[C@@H]1CN([C@H](C)CO)S(=O)(=O)c2ccc(C#Cc3ccncc3)cc2O[C@@H]1CN(C)C(=O)C1CCOCC1	active
O=C(C[C@@H]1C[C@H]2c3cc(NC(=O)NC4CCCC4)ccc3O[C@H]2[C@@H](CO)O1)NCc1ccc(-c2ccccc2)cc1	inactive
C[C@H](CO)N1C[C@H](C)[C@@H](CN(C)C(=O)Cc2ccccc2)Oc2cc(-c3cncnc3)ccc2S1(=O)=O	inactive
CCn1nnc2c(SCC(N)=O)ncnc21	inactive
C[C@@H]1CN([C@@H](C)CO)C(=O)c2cccc(NC(=O)Nc3ccc(C(F)(F)F)cc3)c2O[C@@H]1CN(C)Cc1ccc(-c2ccccc2)cc1	inactive
C[C@H]1CN([C@@H](C)CO)C(=O)c2cc(-c3cccc(C(=O)N(C)C)c3)cnc2O[C@H]1CN(C)C(=O)Cc1ccccn1	inactive
Cc1ccc(S(=O)(=O)N(C)C[C@@H]2Oc3cc(C#Cc4ccncc4)ccc3S(=O)(=O)N([C@H](C)CO)C[C@@H]2C)cc1	active
O=C(C[C@H]1CC[C@H]2[C@@H](COC[C@@H](O)CN2C(=O)Nc2ccc(C(F)(F)F)cc2)O1)NCCc1ccncc1	inactive
C[C@@H]1CCCCO[C@@H](CN(C)S(=O)(=O)c2ccccc2)[C@H](C)CN([C@H](C)CO)C(=O)c2cc(NC(=O)CCC(F)(F)F)ccc2O1	inactive
C[C@@H]1CN([C@H](C)CO)C(=O)Cc2cc(NC(=O)CCCCCC(=O)Nc3ccccc3N)ccc2O[C@@H]1CN(C)Cc1ccc(C(F)(F)F)cc1	active
CCOc1ccccc1OCCNC(C)Cc1ccc(OC)c(S(N)(=O)=O)c1.Cl (stereo not given)	inactive
COc1ccc(CN(C)C[C@@H]2OCCCC[C@H](C)Oc3ccc(NC(=O)Nc4ccc(C(F)(F)F)cc4)cc3C(=O)N([C@@H](C)CO)C[C@H]2C)cc1	active
C[C@H](CO)N1C[C@H](C)[C@H](CN(C)C(=O)Nc2ccc(C(F)(F)F)cc2)Oc2ccc(NC(=O)Nc3ccc(C(F)(F)F)cc3)cc2CC1=O	active
C[C@H](O)C#Cc1ccc2c(c1)O[C@@H](CN(C)C(=O)C1CCCCC1)[C@@H](C)CN([C@@H](C)CO)S2(=O)=O	inactive
Oc1cc(O)cc(O)c1	inactive
C[C@@H]1CCCCO[C@@H](CN(C)CC2CCCCC2)[C@@H](C)CN([C@H](C)CO)C(=O)c2cc(NC(=O)CCCN(C)C)ccc2O1	inactive

SMILES	cytotoxicity call
CNC[C@H]1Oc2cc(C#CC(C)(C)O)ccc2S(=O)(=O)N([C@H](C)CO)C[C@@H]1C	inactive
C[C@@H]1CCCCO[C@@H](CN(C)C(=O)NC2CCCCC2)[C@H](C)CN([C@@H](C)CO)C(=O)c2cc(NC(=O)NC3CCCCC3)ccc2O1	inactive
C[C@H](CO)N1C[C@H](C)[C@@H](CN(C)S(C)(=O)=O)Oc2ccc(NC(=O)Cn3cnnn3)cc2CC1=O	inactive
C[C@@H]1CCCCO[C@H](CN(C)S(=O)(=O)c2ccc(Cl)cc2)[C@H](C)CN([C@H](C)CO)C(=O)c2cc(NC(=O)NC3CCCCC3)ccc2O1	active
C[C@H](CO)N1C[C@H](C)[C@@H](CN(C)Cc2ccc(Oc3ccccc3)cc2)Oc2ccc(NS(=O)(=O)c3ccc(F)cc3)cc2CC1=O	inactive
O=C(C[C@@H]1C[C@H]2c3cc(NC(=O)NC4CCCC4)ccc3O[C@H]2[C@H](CO)O1)NCc1ccc(-c2ccccc2)cc1	active
Cc1ccc(S(=O)(=O)N(C)C[C@@H]2OCCCC[C@@H](C)Oc3ccc(NC(=O)NC4CCCCC4)cc3C(=O)N([C@H](C)CO)C[C@H]2C)cc1	active
C[C@@H]1CN([C@H](C)CO)C(=O)c2cc(NC(=O)CCCN(C)C)ccc2O[C@@H](C)CCCCO[C@H]1CN(C)S(=O)(=O)c1cn(C)cn1	inactive
CCS(=O)(=O)N1CC[C@]2(CC1)CN([C@H](CO)c1[nH]c3cc(ccc3c12)OC)C(=O)c1ccc(cc1)F	inactive
O=C(O)c1cn(-c2ccccc2)nn1	inactive
C[C@@H]1CCCCO[C@H](CN(C)Cc2ccc3c(c2)OCO3)[C@H](C)CN([C@H](C)CO)C(=O)c2cc(NC(=O)Nc3ccc4c(c3)OCO4)ccc2O1	active
Cc1noc(C)c1S(=O)(=O)Nc1ccc2c(c1)C(=O)N([C@H](C)CO)C[C@@H](C)[C@@H](CN(C)S(=O)(=O)c1ccc(Cl)cc1)O2	inactive
Cc1noc(C)c1S(=O)(=O)N(C)C[C@H]1OCCCC[C@@H](C)Oc2ccc(NC(=O)Nc3ccc(F)cc3)cc2C(=O)N([C@H](C)CO)C[C@@H]1C	inactive
C[C@@H]1CN([C@H](C)CO)C(=O)c2cccc(NC(=O)Nc3ccc(C(F)(F)F)cc3)c2O[C@@H]1CN(C)C(=O)NC1CCCCC1	active
C[C@@H]1CN([C@H](C)CO)S(=O)(=O)c2ccc(C#CC(C)(C)O)cc2O[C@@H]1CN(C)Cc1ccncc1	inactive
O=C(O)c1ccc(/C2=C3\C=CC(=N3)/C(c3ccc(C(=O)O)cc3)=c3/cc/c4[n]3[Mn+][n]3c2ccc3/C(c2ccc(C(=O)O)cc2)=C2/C=CC(=N2)\C=4c2ccc(C(=O)O)cc2)cc1	inactive
COc1ccc(S(=O)(=O)N(C)C[C@@H]2Oc3ccc(NC(=O)C4CC4)cc3C(=O)N([C@@H](C)CO)C[C@H]2C)cc1	inactive
C[C@@H]1CN([C@H](C)CO)C(=O)c2cc(NS(=O)(=O)c3cccs3)ccc2O[C@@H](C)CCCCO[C@@H]1CN(C)Cc1ccc(C(=O)O)cc1	inactive
C[C@H](O)C#Cc1ccc2c(c1)O[C@H](CN(C)C(=O)c1ccncc1)[C@@H](C)CN([C@@H](C)CO)S2(=O)=O	inactive
C=CCN(C(=O)[C@H]1N(C(C)(C)CO)C(=O)[C@H]2[C@H](C(=O)O)[C@@H]3C=C[C@@]21O3)C(C)(C)C	inactive
Cc1ccc(S(=O)(=O)Nc2ccc3c(c2)C(=O)N([C@H](C)CO)C[C@@H](C)[C@H](CN(C)Cc2ccc(C(F)(F)F)cc2)OCCCC[C@H](C)O3)cc1	active
C[C@@H]1CN([C@H](C)CO)C(=O)c2cc(NC(=O)Cc3ccccc3)ccc2O[C@@H](C)CCCCO[C@H]1CN(C)Cc1ccc(Cl)c(Cl)c1	active

SMILES	cytotoxicity call
COc1ccc(S(=O)(=O)N(C)C[C@@H]2Oc3cc(-c4ccccc4OC)ccc3S(=O)(=O)N([C@H](C)CO)C[C@@H]2C)cc1	active
CC(C)(C)[S@@](=O)N1Cc2cc(C(=O)N[C@H]3CCN(Cc4ccccc4)C3)nc(-c3cccc(-c4cccnc4)c3)c2[C@H]1CCO	inactive
O=C1CCOC[C@@H]2CCCN12	inactive
Clc1ccc(C2=Nc3cccc4cccc(c34)N2)cc1	inactive
COCC(=O)Nc1ccc2c(c1)C(=O)N(C)[C@@H]1CC[C@H](CC(=O)NC3Cc4ccccc4C3)O[C@H]1CO2	inactive
C[C@@H]1CN([C@@H](C)CO)C(=O)c2cc(NC(=O)C3CCCCC3)ccc2O[C@H]1CN(C)C(=O)Nc1cccc2ccccc12	inactive
C[C@H]1CCCCO[C@H](CN(C)Cc2ccc(Cl)c(Cl)c2)[C@@H](C)CN([C@@H](C)CO)C(=O)c2cc(NC(=O)NC3CCCCC3)ccc2O1	inactive
Cc1cccc2c1OCC[C@@H](N)C2=O	inactive
C[C@@H]1CCCCO[C@@H](CN(C)Cc2ccc(C(F)(F)F)cc2)[C@@H](C)CN([C@H](C)CO)C(=O)c2cc(N(C)C)ccc2O1	inactive
C[C@H]1CCCCO[C@H](CN(C)CC2CCCCC2)[C@@H](C)CN([C@@H](C)CO)C(=O)c2cc(NC(=O)Nc3cccc4ccccc34)ccc2O1	active
C[C@@H]1CN([C@H](C)CO)C(=O)c2cc(C#CCN(C)C)cnc2O[C@@H]1CN(C)C(=O)Nc1cccc(F)c1	inactive
C[C@@H]1CCCCO[C@@H](CN(C)C(=O)NC2CCCCC2)[C@H](C)CN([C@@H](C)CO)C(=O)c2cc(NC(=O)c3ccccc3)ccc2O1	inactive
Cc1noc(C)c1S(=O)(=O)Nc1ccc2c(c1)C(=O)N([C@H](C)CO)C[C@H](C)[C@@H](CN(C)Cc1ccc(C(=O)O)cc1)O2	inactive
CN(C)CC(=O)N1[C@@H](CO)[C@H](c2ccc(C3=CCCC3)cc2)C12CN(S(=O)(=O)Cc1ccccc1)C2	inactive
Cc1noc(C)c1NC(=O)Nc1ccc2c(c1)C(=O)N([C@H](C)CO)C[C@H](C)[C@H](CN(C)S(=O)(=O)c1ccccc1)OCCCC[C@H](C)O2	inactive
Cc1noc(C)c1S(=O)(=O)Nc1ccc2c(c1)C(=O)N([C@@H](C)CO)C[C@H](C)[C@H](CN(C)C(=O)Nc1ccc3c(c1)OCO3)O2	inactive
C[C@@H]1CO[C@]2(O[C@H]3C[C@H]4[C@H]5C[C@H](O[C@H]6O[C@@H](C)[C@@H](O)[C@@H](O[C@@H]7O[C@@H](C)[C@H](O)[C@@H](O)[C@H]7O)[C@@H]6O)[C@H]6C[C@@H](O)CC[C@]6(C)[C@@H]5CC[C@]4(C)[C@H]3[C@@H]2C)[C@@H](O)C1	inactive
C[C@@H]1CN([C@H](C)CO)C(=O)Cc2cc(NC(=O)c3ccncc3)ccc2O[C@@H]1CN(C)S(=O)(=O)c1ccc(Cl)cc1	inactive
C[C@@H]1CCCCO[C@@H](CN(C)CC2CC2)[C@H](C)CN([C@@H](C)CO)C(=O)c2cc(NC(=O)Nc3ccc(C(F)(F)F)cc3)ccc2O1	inactive
C[C@@H]1CN([C@@H](C)CO)C(=O)c2cccc(NC(=O)Nc3cccc4ccccc34)c2O[C@H]1CN(C)S(=O)(=O)c1cccs1	inactive
C[C@H]1CN([C@@H](C)CO)C(=O)Cc2cc(NC(=O)Nc3cccc4ccccc34)ccc2O[C@H]1CN(C)Cc1ccncc1	inactive
